Read-out in assay [1]: Interleukin-6 (IL6), IL6 (gene 3569)
Kind of assay: BSK_CASM3C_IL6: BioMAP Diversity Plus: CASM3C Assay for Interleukin-6 (IL6) Biomarker Activity for (AID 2283040). The note with it: primary human coronary artery smooth muscle cells; actives raise or lower the signal.

Read-out in assay [2]: Tissue plasminogen activator (tPA), PLAT (gene 5327)
Kind of assay: BSK_BE3C_tPA: BioMAP Diversity Plus: BE3C Assay for Tissue plasminogen activator (tPA) Biomarker Activity (AID 2283041).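 Note: tPA level quantified by ELISA one day after compound addition.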 The note with it: primary human bronchial epithelial cells; actives raise or lower the signal. The procedure, abridged:
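Human primary bronchial epithelial cells were dosed with chemical and tPA biomarker levels measured by ELISA 24 hours later. Activity was fitted bidirectionally against DMSO as negative control and baseline.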

Read-out in assay [3]: Interleukin-8 (IL8), CXCL8 (gene 3576)
Kind of assay: BSK_CASM3C_IL8: BioMAP Diversity Plus: CASM3C Assay for Interleukin-8 (IL8) Biomarker Activity (AID 2283042).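 Note: IL-8 protein level quantified by ELISA.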 The note with it: primary human coronary artery smooth muscle cells; actives raise or lower the signal.

Read-out in assay [4]: Human Leukocyte Antigen - DR isotype (HLADR), HLA-DRA (gene 3122)
As to the kind of experiment: BSK_CASM3C_HLADR: BioMAP Diversity Plus: CASM3C Assay for Human Leukocyte Antigen - DR isotype (HLADR) Biomarker Activity (AID 2283043).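 Note: cell-surface HLA-DR protein level quantified by ELISA.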 The note with it: primary human coronary artery smooth muscle cells; actives raise or lower the signal.

Read-out in assay [5]: Macrophage colony-stimulating factor (MCSF), CSF1 (gene 1435)
Kind of assay: BSK_CASM3C_MCSF: BioMAP Diversity Plus: CASM3C Assay for Macrophage colony-stimulating factor (MCSF) Biomarker Activity (AID 2283044).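 Note: M-CSF protein amount quantified by ELISA after 24 h exposure.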 Particulars: primary human coronary artery smooth muscle cells; actives raise or lower the signal.

Read-out in assay [6]: Low-density lipoprotein receptor (LDLR), LDLR (gene 3949)
Kind of assay: BSK_CASM3C_LDLR: BioMAP Diversity Plus: CASM3C Assay for Low-density lipoprotein receptor (LDLR) Biomarker Activity (AID 2283045).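 Note: LDLR protein level on the cell surface quantified by ELISA.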 Particulars: primary human coronary artery smooth muscle cells; actives raise or lower the signal.

Read-out in assay [7]: Monocyte Chemoattractant Protein-1 (MCP1), CCL2 (gene 6347)
Kind of assay: BSK_CASM3C_MCP1: BioMAP Diversity Plus: CASM3C Assay for Monocyte Chemoattractant Protein-1 (MCP1) Biomarker Activity (AID 2283046).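 Note: MCP-1 level quantified by ELISA 24 h after dosing.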 The note with it: primary human coronary artery smooth muscle cells; actives raise or lower the signal.

Assay [8] is described as follows: BSK_CASM3C_Proliferation: Cell Proliferation Assessment in the BioMAP Diversity Plus: CASM3C Assay (AID 2283047).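 Note: sulforhodamine B total protein stain as relative cell number at 560 nm; sub-confluent cells exposed 48 h before staining; fitted both ways against DMSO so gain or loss of cell number.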 Particulars: primary human coronary artery smooth muscle cells.
Read-out in assay [9]: Monokine induced gamma interferon (MIG), CXCL9 (gene 4283)
As to the kind of experiment: BSK_CASM3C_MIG: BioMAP Diversity Plus: CASM3C Assay for Monokine induced gamma interferon (MIG) Biomarker Activity (AID 2283048).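 Note: MIG protein level measured by ELISA.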 Particulars: primary human coronary artery smooth muscle cells; actives raise or lower the signal.

Read-out in assay [10]: serum amyloid A (SAA), SAA1 (gene 6288)
Kind of assay: BSK_CASM3C_SAA: BioMAP Diversity Plus: CASM3C Assay for serum amyloid A (SAA) Biomarker Activity (AID 2283049).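 Note: SAA protein level quantified by ELISA.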 The note with it: primary human coronary artery smooth muscle cells; actives raise or lower the signal.

Assay [11] is described as follows: BSK_CASM3C_SRB: Viability Assessment in the BioMAP Diversity Plus: CASM3C Assay (AID 2283050).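 Note: total protein by SRB staining as cytotoxicity measure in parallel cultures.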 Particulars: primary human coronary artery smooth muscle cells.
Read-out in assay [12]: Thrombomodulin, THBD (gene 7056)
Kind of assay: BSK_CASM3C_Thrombomodulin: BioMAP Diversity Plus: CASM3C Assay for Thrombomodulin Biomarker Activity (AID 2283051).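 Note: thrombomodulin protein level measured by ELISA 24 h after dosing.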 The note with it: primary human coronary artery smooth muscle cells; actives raise or lower the signal.

Read-out in assay [13]: Tissue Factor, F3 (gene 2152)
Kind of assay: BSK_CASM3C_TissueFactor: BioMAP Diversity Plus: CASM3C Assay for Tissue Factor Biomarker Activity (AID 2283052).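 Note: cell surface tissue factor protein level read by ELISA.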 Particulars: primary human coronary artery smooth muscle cells; actives raise or lower the signal.

Read-out in assay [14]: Interferon-gamma inducible Protein 10 (IP10), CXCL10 (gene 3627)
Kind of assay: BSK_hDFCGF_IP10: BioMAP Diversity Plus: hDFCGF Assay for Interferon-gamma inducible Protein 10 (IP10) Biomarker Activity (AID 2283053). Particulars: primary human foreskin fibroblasts; actives raise or lower the signal. The method in brief:
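Human foreskin fibroblast primary cells (hDFCGF system) were dosed with chemical and assayed at 24 h; IP-10 measured by ELISA. Activity fitted bidirectionally relative to DMSO negative control as baseline.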

Read-out in assay [15]: Urokinase-type plasminogen activator receptor (uPAR), PLAUR (gene 5329)
As to the kind of experiment: BSK_CASM3C_uPAR: BioMAP Diversity Plus: CASM3C Assay for Urokinase-type plasminogen activator receptor (uPAR) Biomarker Activity (AID 2283054).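 Note: cell-surface uPAR protein level quantified by ELISA.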 Particulars: primary human coronary artery smooth muscle cells; actives raise or lower the signal.

Read-out in assay [16]: Vascular cell adhesion molecule 1 (VCAM1), VCAM1 (gene 7412)
Kind of assay: BSK_CASM3C_VCAM1: BioMAP Diversity Plus: CASM3C Assay for Vascular cell adhesion molecule 1 (VCAM1) Biomarker Activity (AID 2283055).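 Note: VCAM-1 protein level quantified by ELISA on the cells.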 The note with it: primary human coronary artery smooth muscle cells; actives raise or lower the signal.

Read-out in assay [17]: Collagen III, COL3A1 (gene 1281)
As to the kind of experiment: BSK_hDFCGF_CollagenIII: BioMAP Diversity Plus: hDFCGF Assay for Collagen III Biomarker Activity (AID 2283056). Particulars: primary human foreskin fibroblasts; actives raise or lower the signal. The procedure, abridged: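 ELISA readout of Collagen III in human dermal (foreskin) fibroblasts, taken 24 h post-treatment. Gain or loss relative to DMSO vehicle fitted in both directions.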

Read-out in assay [18]: Epidermal growth factor receptor (EGFR), EGFR (gene 1956)
As to the kind of experiment: BSK_hDFCGF_EGFR: BioMAP Diversity Plus: hDFCGF Assay for Epidermal growth factor receptor (EGFR) Biomarker Activity (AID 2283057). Particulars: primary human foreskin fibroblasts; actives raise or lower the signal. The method in brief: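 Primary human foreskin fibroblasts were exposed to compound for 24 h, after which cell-surface EGFR was quantified by ELISA. Activity was fitted bidirectionally against the DMSO negative control as baseline.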

Read-out in assay [19]: Interleukin-8 (IL8), CXCL8 (gene 3576)
As to the kind of experiment: BSK_hDFCGF_IL8: BioMAP Diversity Plus: hDFCGF Assay for Interleukin-8 (IL8) Biomarker Activity (AID 2283058). Particulars: primary human foreskin fibroblasts; actives raise or lower the signal. The method in brief:
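IL-8 levels read by ELISA at 24 hours after dosing human skin fibroblast cultures. Parallel SRB staining assessed overt cytotoxicity, and gain or loss of signal was fitted against DMSO control.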

The nature of assay [20]: BSK_hDFCGF_Proliferation: Cell Proliferation Assessment in the BioMAP Diversity Plus: hDFCGF Assay (AID 2283059).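 Note: curves fitted for both rise and fall of signal versus DMSO baseline.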 Particulars: primary human foreskin fibroblasts. The method in brief: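 Total protein read at 560 nm after 0.1% SRB staining of TCA-fixed human skin fibroblasts, […]. Activity is fitted in both directions relative to DMSO as baseline.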

In PubChem BioAssay (EPA / NIEHS) one finds outcome and AC50 data, which are given here for six molecules.

The structures appear in SMILES notation. Where “and” joins values, the source holds several entries; their conditions need not be identical. Equal entries are not always repeated. The source holds several records for some structures; these can differ, active in one and inactive in another. Calls of active or inactive are those of the source. Rule for the calls: active = hit-call score of the fitted dose curve at least 0.9, where 1 is the maximum; inactive = score below 0.9.

In the case of `Nc1ccc2ccccc2c1`, the outcome in [1], in [2], in assay [3], in [4], in [5] and in assay [6] was inactive. Also, the result in assay [7], in assay [8], in assay [9], in [10], in [11] and in assay [13] was inactive. The result in assay [14], in assay [15], in [16], in assay [17], in assay [18] and in [19] was inactive. Also, the outcome in assay [20] was inactive. For the same molecule, the concentration at half-maximal activity (AC50) in [12] was 12.5 µM (active).

Consider `OCC(F)(F)OC(F)(F)C(F)(F)OC(F)(F)C(F)(F)OC(F)(F)F`, for which the outcome in assay [1], in [2], in [3], in [4], in assay [5] and in [6] was inactive. Besides, the outcome in [7], in assay [9], in assay [10], in [12], in assay [13] and in [15] was inactive. In addition, the outcome in assay [16], in [18] and in assay [19] was inactive. Also, the concentration at half-maximal activity (AC50) in assay [4] is 48.6 µM (active); in assay [5] it was 17.5 µM (active); in assay [7], 47.3 µM (active); in [8], 18.7 µM (active) and 28.5 µM (active); in assay [9], 30 µM (active); in assay [10], 35 µM (active). The AC50 in [11] was 32.9 µM (active) and 44.3 µM (active); in assay [16] it was 30 µM (active); in assay [20], 11.6 µM (active) and 15.8 µM (active).

With `CCOP(=S)(OCC)SCS(=O)(=O)CC`, the result in assay [1], in [2], in assay [3], in assay [4], in assay [5] and in [6] was inactive. Also, the result in [7], in [8], in assay [9], in assay [10], in assay [11] and in [12] was inactive. Besides, the outcome in [13], in assay [14], in assay [15], in [16], in assay [17] and in [18] was inactive. Moreover, the outcome in assay [19] and in assay [20] was inactive.

For `O=C(O)C1C(C(=O)O)C2(Cl)C(Cl)=C(Cl)C1(Cl)C2(Cl)Cl` (centres undefined), the result in assay [1], in assay [2], in assay [3], in [4], in assay [5] and in [6] was inactive. Besides, the result in assay [7], in [8], in assay [9], in assay [10], in assay [11] and in [12] was inactive. In addition, the outcome in assay [13], in assay [14], in [15], in assay [16], in assay [17] and in assay [18] was inactive. Moreover, the outcome in assay [19] and in [20] was inactive.

Consider `COP(=O)(O)OC`, for which the result in [1], in assay [2], in assay [3], in [4], in [5] and in assay [6] was inactive. In addition, the result in assay [7], in assay [8], in assay [9], in [10], in assay [11] and in [12] was inactive. Also, the result in assay [13], in assay [14], in assay [15], in [16], in assay [17] and in assay [18] was inactive. The result in assay [19] and in [20] was inactive.

Consider `OCC(F)(F)OC(F)(F)C(F)(F)OC(F)(F)CO`, for which the result in assay [1], in assay [2], in assay [3], in [4], in assay [5] and in assay [6] was inactive. Moreover, the result in assay [7], in assay [8], in [9], in assay [10], in assay [11] and in assay [12] was inactive. The outcome in [13], in assay [14], in assay [15], in assay [16], in [17] and in assay [18] was inactive. For the same molecule, the result in assay [19] and in assay [20] was inactive.

As a reminder, the AC50 is the concentration giving half of the maximal activity seen.
